# Assay: basal RPMI8226 viability, no added stimulus, profiling panel, cell-based, calcein-AM fluorescence, 48 h, PK04 Diversity Set (AID 1166);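 further: cells grown under basal conditions without added stimulus; test concentration not given here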
# Details: RPMI8226 myeloma viability, higher = more signal
row,SMILES,z-score
1,CCCNC(=O)[C@@]1(Sc2ccc(C)cc2)CC(=O)N(Cc2ccccc2Cl)[C@@H]1c1ccc(CO)cc1I,-1.67
2,C=CCN1Cc2ccccc2[C@H]2OC(c3ccc(OCCCO)cc3)=N[C@@]2(CCS(=O)(=O)c2ccccc2)C1=O,-0.209
3,[N-]=[N+]=Nc1ccccc1C[C@]1(C(=O)N2CCOCC2)N=C(c2ccc(OCCCO)cc2)O[C@H]1c1ccccc1N=[N+]=[N-],-2.98
4,C[C@]1(C(=O)O)c2ccccc2C(=O)N(Cc2cc(F)cc(C(F)(F)F)c2)[C@H]1c1ccc(CO)cc1,0.792
5,CC(C)c1nc2cc(Br)ccc2c(=O)o1,-0.262
6,CN(C)CCCC[C@@H]1NC(=O)[C@H]2C[C@@H](C(=O)O)[C@@H](c3ccc(O)cc3)N2C1=O,-0.817
7,CN1C(=O)C2C(C3CC3)C=C3CN(Cc4cccc(Cl)c4)[C@@H]([C@@H](O)Cc4ccccc4)C3C2C1=O (some centres undefined),-2.67
8,C=CCC(OC(C)=O)[C@@H]1[C@@H](N(Cc2ccc(-c3cccc(C(F)(F)F)c3)o2)C(=O)c2ccc(-c3ccccc3)cc2)c2cc(OCCCO)ccc2N1C(=O)c1ccc2ccccc2c1 (some centres undefined),-0.164
9,CCCCC(O)C1C=CC2C(=O)N(c3ccccc3)C(=O)C2N1Nc1ccc(C#N)cc1 (centres undefined),0.0528
10,NC(=O)N1C(=O)C2C(C1=O)C1C=C(CCCO)C2C(c2ccc(CN3CCCC3)cc2)N1Cc1sc2ccccc2c1Cl (centres undefined),0.0222
11,CC(C)=CCCC(C)=CC(O)C1C=CC2C(=O)NC(=O)C2N1Nc1ccccn1 (centres undefined),0.586
12,Cc1ccc(S[C@]2(C(=O)NCCCN(C)C)CC(=O)N(C3Cc4ccccc4C3)[C@@H]2c2ccc(CO)cc2I)cc1,-2.5
13,COc1ccc(C#Cc2ccc3c(c2)[C@]2(C(=O)N3)[C@H](C(=O)O)[C@H]3C(=O)O[C@H](c4ccccc4)[C@H](c4ccccc4)N3[C@@H]2c2ccccc2OCCO)cc1,-4.18
14,COc1ccc(CCNC(=O)[C@@H]2c3ccccc3C(=O)N(Cc3ccccc3OC)[C@H]2c2ccc(CO)cc2)cc1,0.245
15,C=CCC(OC(C)=O)[C@@H]1[C@@H](N(Cc2cccc3ccccc23)C(=O)Cc2ccc(OC)cc2)c2cc(OCCCO)ccc2N1C(=O)Cc1ccc2ccccc2c1 (some centres undefined),-1.36
16,CC(C)(C)OC(=O)CC[C@@]1(C(=O)NCCN2CCOCC2)N=C(c2ccc(OCCCO)cc2)O[C@@H]1c1ccccc1CN=[N+]=[N-],-0.749
17,CC(C)NC(=O)[C@@]1(C)c2ccccc2C(=O)N(Cc2ccccc2)[C@H]1c1ccc(CO)cc1,0.38
18,CN(C)c1ccc(C(O)C2C=CC3C(=O)N(Cc4ccccc4)C(=O)C3N2n2cnnc2)cc1 (centres undefined),1.4
19,COc1ccc(C(=O)Nc2ccc(CN3C(=O)[C@@]4(O[C@@H](CCn5cc(CCO)nn5)[C@H]([Si](C)(C)c5ccc(OC)cc5)[C@H]4C)c4ccccc43)cc2)cc1,-4.27
20,CC(C)C[C@H]1NC(=O)C([C@@H](C)OCc2ccccc2)NC(=O)[C@@]23C(=O)N[C@@H](Cc4ccccc4)C2[C@H](C)[C@@]2(C)O[C@H]2C3/C=C/C/C=C\CNC1=O (some centres undefined),-1.53
21,COc1ccc([Si](C)(C)[C@@H]2[C@@H](CC(=O)N3CCC[C@H]3CO)O[C@]3(C(=O)N(Cc4cccc(N5CCCCC5=O)c4)c4ccccc43)[C@H]2C)cc1,-4.25
22,CO[C@H]1O[C@H](CO)[C@@H](OC(=O)Nc2ccccc2-c2ccccc2)[C@H](OC(=O)Nc2ccccc2)[C@H]1OC(=O)Nc1ccccc1,-3.36
23,CCCCC(O)C1C=CC2C(=O)N(c3ccccc3)C(=O)C2N1Nc1ccc([N+](=O)[O-])cc1 (centres undefined),-0.438
24,C=CCNC(=O)[C@@H]1[C@H]2C(=O)O[C@H](c3ccccc3)[C@H](c3ccccc3)N2[C@H](c2ccc(OCCO)cc2)[C@@]12C(=O)Nc1ccc(C#CC3(O)CCCCCC3)cc12,-2.43
25,CN1C(=O)C2C(C1=O)C1C=C(c3ccc(CO)cc3)C2C(C2CC2)N1C (centres undefined),-0.594
26,COC(=O)[C@@]1(Cc2ccc(F)cc2)[C@H]2c3cc(C(=O)N4CCCC4)n(Cc4ccccn4)c3C[C@H]2CN1C(=O)c1ccccc1,-2
27,NC(=O)N1C(=O)C2C(C1=O)C1C=C(CCCO)C2C(c2ccc(CN3CCCC3)cc2)N1Cc1cc2c(cc1Br)OCO2 (centres undefined),0.124
28,CCCCN1CC=CC23O[C@@H]4/C=C\CCCOC(=O)C4[C@H]2C(=O)N(C(CO)C(C)C)[C@@H]3C1=O (some centres undefined),0.463
29,O=C1O[C@H](c2ccccc2)[C@H](c2ccccc2)N2[C@H]1[C@@H](C(=O)N1CCN(c3ncccn3)CC1)[C@]1(C(=O)Nc3ccc(C#CCCO)cc31)[C@H]2c1ccc(O)cc1,-0.26

# Source: PubChem BioAssay
